Results: PubChem BioAssay AID493201 (National Center for Advancing Translational Sciences (NCATS), 2011)
Records with an inconclusive call do not appear. Values without a mark were called inactive. Activity calls are given as the source filed them. Calls come from the whole dose curve; as a rule, active = well fitted activation curve with a large enough effect; inconclusive = small, poorly fitted or top-dose-only effect; inactive = no such curve, though single readings can be large or run the other way.

Experiment: qHTS Assay for Identifying a Potential Treatment of Ataxia-Telangiectasia: Secondary assay (no NCS) hit validation;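 note: phosphorylated KAP1 signal as a proxy for ATM-like kinase activity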; for activation: 0% is about no effect
Settings: A-T patient fibroblasts, AlphaLISA, no DNA damage added, 90 min; series mostly up to 76.9 µM; activation: at the top concentration
Outline: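 hTERT-immortalized A-T patient fibroblasts (F2112), 500 cells/well, exposed to compounds at up to 76.7 uM final without NCS at 37C. KAP-1 phosphorylation measured by AlphaLISA after lysis and 6 h detection at 25C.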
Potency is the fitted concentration of half-maximal effect.

In order of rising “activation” value:
1. CN(Cc1ccccc1)C(=O)c1cccc(N2C(=O)C3CC=CCC3C2=O)c1 (stereo not drawn)  -19.5%
2. O=C(CCC(=O)c1ccc(F)cc1)Nc1cccc(Br)c1  -10.4%
3. O=C(CCCn1nnnc1CN1CCOCC1)N1CCC(c2ccc(F)cc2)C1 (stereo not drawn)  -5.38%
4. NC(=O)c1cc2ccccc2o/c1=N/NC(=O)c1cccc(F)c1  -4.35%
5. COc1cc(CCC(=O)OCC(=O)N2CCc3ccccc32)cc(OC)c1OC  -4.35%
6. COc1cccc(C(=O)NOCc2ccc(C)cc2)c1OC  -4.24%
7. CN(C)S(=O)(=O)c1cccc(C(=O)N=C2N=C3C=CC(Cl)=CN3Cc3ccccc32)c1  -3.39%
8. O=C(/C(=C/c1ccc(Cl)cc1)c1nc2ccccc2[nH]1)c1cccs1  -1.08%
9. Cc1ccc2c(c1)sc(=NC(=O)C1CC1)n2C  -1.08%
10. COc1ccc(C(=O)/C=C/C(=O)N(CC(=O)NC2CCCCC2)Cc2ccccc2)c(O)c1  -0.87%
11. COc1ccc(CCNC2=NCCS2)cc1OC  0%
12. COc1ccc(-n2c(C)cc(=O)[nH]c2=O)cc1  1.08%
13. CC(C)c1ccc(C(C(=O)NC2CCCCC2)N(C(=O)c2ccccn2)c2cccnc2)cc1 (stereo not drawn)  2.15%
14. CCOc1ccc(NC2=CC(=O)CCC2)cc1  2.15%
15. Cc1ccnc(NC(=O)c2ccccc2NC(=O)c2ccccc2)c1  3.23%
16. CCn1nc(C)c(/C=N/NC(=O)Cn2cncn2)c1C  4.3%
17. CCOC(=O)CN(C(=O)CSc1nnc(COc2ccc(OC)cc2)n1CC)c1ccccc1  5.38%
18. COc1ccccc1C(=O)NC(=O)Nc1cccc(Cl)c1  8.6%
19. COC(=O)CCc1c(C)c(C(=O)c2cc(OC)c(OC)c(OC)c2)c2ccccn12  9.68%
20. O=C(C(c1ccccc1)c1ccccc1)N1CC[C@@]2(O)CCCC[C@H]2C1  11.9%
21. O=C(O)c1ccc(-c2nc3ccccc3s2)o1  12.2%
22. CC(C)CN(CC(C)C)C(=O)c1cc2c(=O)n3ccccc3nc2s1  12.9%
23. CCC(=O)Nc1ccc(S(=O)(=O)c2ccc(NC(=O)CC)cc2)cc1  15.3%
24. O=C(NCCCN1CCOCC1)c1ccc2c(c1)N(Cc1cccc(F)c1)C(=O)c1ccccc1S2  18.3%
25. S=c1[nH]nc(C2CCCCC2)n1/N=C/c1ccc(Br)cc1  20.9%
26. Cc1ccc(C(=O)c2c(C)oc3c2C(=O)C(=O)c2ccccc2-3)cc1  25.2%

For `Clc1cccc(Cl)c1CSc1nnc(-c2ccncc2)s1`, the Potency was 41.2 µM (active).
For `COc1cccc(/C=N/NC(=O)c2cc3cc([N+](=O)[O-])ccc3s2)c1O`, the Potency was 46.3 µM (active).
With `CCN1C/C(=C/c2sccc2C)c2nc3ccccc3c(C(=O)O)c2C1` the Potency was 16.4 µM (active).
With `CC(C)CC(=O)Nc1c2c(nn1-c1cccc(Cl)c1)CS(=O)C2` (stereo not drawn) the Potency was 58.2 µM (active).
In the case of `COc1ccc(C2/C=C\CN(S(=O)(=O)c3ccc4ccccc4c3)CC(=O)N2Cc2ccc(F)cc2)cc1` (stereo not drawn), the Potency is reported as 41.2 µM (active).
With `Oc1ccc(-c2nccc(-c3ccc(F)cc3)n2)cc1` the Potency was 5.82 µM (active).
In the case of `CN(C)c1ccc2nc3ccc(=[N+](C)C)cc-3sc2c1`, the Potency is reported as 14.6 µM (active).
